These results are taken from PubChem BioAssay.

The nature of test [1]: stimulators of nuclear beta-catenin in C2C12, primary screen, imaging, WNT3A-conditioned medium, mouse C2C12, NPC library (AID 1117326; in the data active = nuclear beta-catenin stimulation mostly above about 4.2%, no sharp cut-off; inactive = mostly below about 10%; note: reference of the scale not given here). Particulars: stronger effect = higher value.
Test [2] can be described thus: stimulators of insulin release from INS-1E, primary screen, cell-based, 5 mM glucose, NPC library (AID 1117329;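 active = compound raises insulin release from rat beta cells at 5 mM glucose, no numeric limit stated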; note: reference of the scale not given here). Particulars: rat INS-1E insulin secretion, at 10 µM, stronger effect = higher value.
Test [3] is described as follows: growth inhibition of GSK3B-pretreated HCT116 cells – cell-based, CellTiter-Glo, 0.2 to 20 µM (AID 1117336;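 active = compounds lowering colon cancer cell viability after pretreatment blocking the GSK3B kinase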). Particulars: HCT116 viability after GSK3B inhibitor, at 20 µM, stronger effect = higher value. A general note: In ATP-based viability assays light output follows the ATP content of the culture.
The nature of test [4]: inhibition of endothelial tube formation, primary screen, imaging, VEGF stimulated, CD31 staining, tube area, NPC library (AID 1117340;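 active = compound that reduces growth-factor-driven endothelial tube area in a mixed cell culture, no cutoff stated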). The conditions noted are these: VEGF-stimulated ADSC/ECFC co-culture, at 10 µM, stronger effect = higher value.
A short description of test [5]: glucagon-like peptide 1 release enhancers, primary assay, NCI-H716 cell line, NPC library (AID 1117341;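 active = compound raises GLP1 secretion from the human gut endocrine cells, with no numeric limit stated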; note: reference of the scale not given here). Particulars: NCI-H716 cells, at 10 µM, stronger effect = higher value.
Test [6] in a line: HCT116 colon cancer cell growth inhibition, primary screen, CellTiter-Glo luminescence, NPC library (AID 1117342;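 active = compounds that lower survival of HCT116 colon cancer cells in the luminescence readout, no numeric limit stated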). Particulars: at 20 µM (top of the series).
The nature of test [7]: CellTiter-Glo luminescent readout of SW480 viability loss, NPC library primary (AID 1117343). Particulars: CellTiter-Glo luminescence; at 20 µM (top of the series).
Test [8] in a line: decreased DLD-1 cellular survival, CellTiter-Glo luminescent readout, NPC compound collection, primary HTS (AID 1117346;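 active = compounds that lower survival of DLD-1 colon cancer cells in the luminescence readout, no cutoff given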). Particulars: DLD-1 viability, CellTiter-Glo luminescence; at 20 µM (top of the series).

Activity calls are given as the source filed them.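 Rule for the calls, unless noted: active = compounds that lower viability of the colon cancer cells in the luminescence readout, with no numeric limit stated; inactive = the rest.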 Non-standard residues stand in square brackets, D forms with d. Residues, ends and D or L forms follow the SMILES beside them. pGlu = O=C1CC[C@@H](C(=O)O)N1

Consider `CO/N=C(\C(=O)O)c1csc(NC(=O)CCl)n1`, for which the nuclear beta-catenin stimulation was 0.7% (inactive) in test [1] (at 10 µM) and 2.9% in test [1] (stimulation, at 2 µM). In test [2], the insulin secretion stimulation is 1.4% (inactive). In addition, the viability decrease in test [3] is 16.2% (inactive). The tube area decrease in test [4] is -12.1% (inactive). In addition, the GLP1 secretion stimulation in test [5] is 1.7% (inactive). Further, the inhibition of viability in test [6] is -2% (inactive). The viability decrease (inhibition) in test [7] is -1.7% (inactive); in test [8] it was -2.1% (inactive).

Turning to `CC(C)(C)CC(=O)OCC(=O)[C@@]1(O)CC[C@H]2[C@@H]3CCC4=CC(=O)C=C[C@]4(C)[C@H]3[C@@H](O)C[C@@]21C`, the nuclear beta-catenin stimulation is 3% (inactive) in test [1] (at 10 µM) and 0.9% in test [1] (stimulation, at 2 µM). The insulin secretion stimulation in test [2] is 0% (inactive). In addition, in test [3], the viability decrease was -93.8% (inactive). Further, in test [4], the tube area decrease is 10.8% (inactive). Also, the GLP1 secretion stimulation in test [5] is 3.3% (inactive). Further, in test [6], the inhibition of viability is 20.7% (inactive). In addition, the viability decrease (inhibition) in test [7] is 57.4% (active); in test [8] it was 13.2% (inactive).

Take `CC(=O)O[C@@H]1C(=O)O[C@@H]2[C@H]1OC(=O)[C@@H]2OC(C)=O`: the nuclear beta-catenin stimulation is 0.6% (inactive) in test [1] (at 10 µM) and -1.1% in test [1] (stimulation, at 2 µM). Further, the insulin secretion stimulation in test [2] was 2.4% (inactive). Moreover, in test [3], the viability decrease was 19.5% (inactive). The tube area decrease in test [4] was -1% (inactive). Also, the GLP1 secretion stimulation in test [5] was -3.4% (inactive). The inhibition of viability in test [6] was 22.9% (inactive). For the same compound, the viability decrease (inhibition) in test [7] is 18.7% (inactive); in test [8] it was 4.6% (inactive).

`CCCc1ccc(OCC(=O)N2CCN(C(=O)COc3ccc(CCC)cc3OC)CC2)c(OC)c1`: the nuclear beta-catenin stimulation was 0.8% (inactive) in test [1] (at 10 µM) and 2.5% in test [1] (stimulation, at 2 µM). Moreover, the insulin secretion stimulation in test [2] is 2.6% (inactive). For the same compound, the viability decrease in test [3] is -50.5% (inactive). The tube area decrease in test [4] was 43.5% (active). The GLP1 secretion stimulation in test [5] is 10.9% (inactive). Also, the inhibition of viability in test [6] is 48.2% (inactive). The values for the viability decrease (inhibition) in test [7] and in test [8] were 97.2% (active) and 101% (active), respectively.

Take `CCOC(=O)[C@H](CCc1ccccc1)N[C@@H](C)C(=O)N(CC(=O)O)C1Cc2ccccc2C1`: the nuclear beta-catenin stimulation in test [1] (at 10 µM) is 1% (inactive); in test [1] (stimulation, at 2 µM) it was 0.4%. Further, in test [2], the insulin secretion stimulation is 1.15% (inactive). The viability decrease in test [3] was -0.3% (inactive). For the same compound, the tube area decrease in test [4] was 4.9% (inactive). In test [5], the GLP1 secretion stimulation was 3.1% (inactive). Moreover, the inhibition of viability in test [6] is 10.2% (inactive). Also, the viability decrease (inhibition) in test [7] was -7.1% (inactive); in test [8], -2.9% (inactive).

Consider `CCNC(=O)[C@@H]1CCCN1C(=O)[C@H](CCCN=C(N)N)NC(=O)[C@H](CC(C)C)NC(=O)CNC(=O)[C@H](Cc1ccc(O)cc1)NC(=O)[C@H](CO)NC(=O)[C@H](Cc1c[nH]c2ccccc12)NC(=O)[C@H](Cc1cnc[nH]1)NC(=O)[C@@H]1CCC(=O)N1` ([pGlu]HWSYGLRP-NHEt), for which the nuclear beta-catenin stimulation is 0.5% (inactive) in test [1] (at 10 µM) and -0.6% in test [1] (stimulation, at 2 µM). For the same compound, the insulin secretion stimulation in test [2] was -0.8% (inactive). Besides, in test [3], the viability decrease is 32.1% (inactive). Also, the tube area decrease in test [4] was -2.8% (inactive). Besides, in test [5], the GLP1 secretion stimulation was -2.8% (inactive). In addition, in test [6], the inhibition of viability was 33% (inactive). Further, the figures for the viability decrease (inhibition) in test [7] and in test [8] were 25.1% (inactive) and 29.7% (inactive), respectively.

Consider `C=CCOc1cc(Cl)ccc1C(=O)NCCN(CC)CC`, for which the nuclear beta-catenin stimulation in test [1] (at 10 µM) was -0.4% (inactive); in test [1] (stimulation, at 2 µM), 0.3%. Moreover, the insulin secretion stimulation in test [2] was 16.7% (inactive). Also, the viability decrease in test [3] is 11% (inactive). Further, in test [4], the tube area decrease was -13% (inactive). Also, the GLP1 secretion stimulation in test [5] is 9.1% (inactive). In test [6], the inhibition of viability is 30% (inactive). Also, the values for the viability decrease (inhibition) in test [7] and in test [8] were 32.4% (inactive) and -3.9% (inactive), respectively.

Turning to `C/C(=C(/OCCOc1ccc(Cl)cc1)c1ccc(Cl)cc1Cl)n1ccnc1`, the nuclear beta-catenin stimulation in test [1] (at 10 µM) is 3.9% (inactive); in test [1] (stimulation, at 2 µM), 1.3%. For the same compound, the insulin secretion stimulation in test [2] was -0.7% (inactive). The viability decrease in test [3] is 102% (active). The tube area decrease in test [4] was 109% (active). Also, the GLP1 secretion stimulation in test [5] was 4.1% (inactive). Moreover, the inhibition of viability in test [6] was 102% (active). The viability decrease (inhibition) is 143% (active) in test [7] and 105% (active) in test [8].

As for `CCOC(=O)c1cc(=O)c2c(OCC(COc3cccc4oc(C(=O)OCC)cc(=O)c34)OC(=O)[C@@H](N)CCCCN)cccc2o1`, the nuclear beta-catenin stimulation in test [1] (at 10 µM) is 0.5% (inactive); in test [1] (stimulation, at 2 µM) it was 1.2%. In test [2], the insulin secretion stimulation is -1.2% (inactive). Further, the viability decrease in test [3] was -30% (inactive). Besides, in test [4], the tube area decrease was 4.5% (inactive). Besides, the GLP1 secretion stimulation in test [5] was 7.5% (inactive). In test [6], the inhibition of viability was -25.1% (inactive). Further, the values for the viability decrease (inhibition) in test [7] and in test [8] were -75% (inactive) and -11.5% (inactive), respectively.

Turning to `Oc1ccc(Cl)cc1Sc1cc(Cl)ccc1O`, the nuclear beta-catenin stimulation in test [1] (at 10 µM) was 4.4% (inactive); in test [1] (stimulation, at 2 µM) it was 0%. Also, the insulin secretion stimulation in test [2] is 4.5% (inactive). For the same compound, the viability decrease in test [3] was 100% (active). Moreover, the tube area decrease in test [4] is 101% (active). Besides, the GLP1 secretion stimulation in test [5] is 47.3% (active). Moreover, the inhibition of viability in test [6] was 102% (active). Also, the viability decrease (inhibition) is 122% (active) in test [7] and 103% (active) in test [8].

`O=C1CCC(C(=O)O)N1` (stereo not given): the nuclear beta-catenin stimulation in test [1] (at 10 µM) is -1.2% (inactive); in test [1] (stimulation, at 2 µM), 2.3%. The insulin secretion stimulation in test [2] was 2.6% (inactive). Further, the viability decrease in test [3] was -7.5% (inactive). The tube area decrease in test [4] was 6.4% (inactive). In addition, the GLP1 secretion stimulation in test [5] is -3.6% (inactive). The inhibition of viability in test [6] was 2.4% (inactive). The figures for the viability decrease (inhibition) in test [7] and in test [8] were -1.5% (inactive) and -4% (inactive), respectively.

For the compound `OC[C@]1(O)OC[C@@H](O)[C@H](O)[C@@H]1O`, the nuclear beta-catenin stimulation in test [1] (at 10 µM) was 3.7% (inactive); in test [1] (stimulation, at 2 µM), 0.4%. Besides, the insulin secretion stimulation in test [2] is -1.9% (inactive). In addition, the viability decrease in test [3] was -2.95% (inactive). The tube area decrease in test [4] was 7.1% (inactive). The GLP1 secretion stimulation in test [5] was -6% (inactive). For the same compound, the inhibition of viability in test [6] is -4.9% (inactive). Moreover, the viability decrease (inhibition) in test [7] is 92.3% (active); in test [8] it was 9.6% (inactive).

`Cc1cc(O)c(C)c(C)c1O`: the nuclear beta-catenin stimulation in test [1] (at 10 µM) is 2.1% (inactive); in test [1] (stimulation, at 2 µM) it was -0.4%. In addition, in test [2], the insulin secretion stimulation was 1.3% (inactive). For the same compound, the viability decrease in test [3] was 4.5% (inactive). Moreover, the tube area decrease in test [4] was -1.3% (inactive). Further, the GLP1 secretion stimulation in test [5] was -0.5% (inactive). Further, in test [6], the inhibition of viability was -1.8% (inactive). The viability decrease (inhibition) is -15.7% (inactive) in test [7] and -26.1% (inactive) in test [8].

Take `CCOc1ccc(S(=O)(=O)O)c2cccnc12`: the nuclear beta-catenin stimulation is -0.1% (inactive) in test [1] (at 10 µM) and 0.5% in test [1] (stimulation, at 2 µM). Moreover, the insulin secretion stimulation in test [2] is 6% (inactive). Further, the viability decrease in test [3] was -10.2% (inactive). Also, the tube area decrease in test [4] is -5.5% (inactive). In addition, the GLP1 secretion stimulation in test [5] is -3.3% (inactive). The inhibition of viability in test [6] was -0.3% (inactive). The viability decrease (inhibition) is 1.9% (inactive) in test [7] and 0.1% (inactive) in test [8].

Regarding `Cc1cn([C@@H]2O[C@H](CO)[C@@H](O)[C@H]2F)c(=O)[nH]c1=O`, the nuclear beta-catenin stimulation in test [1] (at 10 µM) is -2.3% (inactive); in test [1] (stimulation, at 2 µM) it was -0.8%. The insulin secretion stimulation in test [2] is 0.3% (inactive). Besides, in test [3], the viability decrease was 26.6% (inactive). The tube area decrease in test [4] was -11.7% (inactive). Besides, the GLP1 secretion stimulation in test [5] was -3% (inactive). Also, the inhibition of viability in test [6] is 4.6% (inactive). In addition, the results for the viability decrease (inhibition) in test [7] and in test [8] were 3.1% (inactive) and 6.8% (inactive), respectively.
